Our source for the inhibition values is PubChem BioAssay AID1813 (Broad Institute, 2009).

Molecules are shown by their SMILES. Screen size: about 300,000 compounds; about 2,500 (0.83%) were called active. No stated cut-off is given here; in the data, active means inhibition above about 60%; inconclusive means no clear call, values can overlap the other calls; inactive means below that. Shown is part of a subset that was picked to be rich in actives.

The nature of this assay: MLPCN primary screen, SNCA 5' untranslated region (AID 1813).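 Further: H4 neuroglioblastoma cells stably carrying SNCA 5'UTR luciferase fusion; 0% = DMSO wells and 100% = positive control.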 The conditions noted are these: alpha-synuclein 5'UTR reporter, inhibitor activity; stronger effect = higher value; tested at 7.5 µM.
As usually defined, the inhibition is the drop in the measured response relative to a control, in per cent. On to `Cc1c(Oc2cc(NN3CCCCC3)c([N+](=O)[O-])cc2[N+](=O)[O-])cccc1[N+](=O)[O-]`, for which the inhibition was 15.3% (inactive).

With `c1cc2c(cc1CCNC1CCCCCC1)OCO2`, the inhibition was 2.86% (inactive). For `Cc1ccc(P(=S)(c2ccc(C)o2)N2CCOCC2)o1`, the inhibition was -9.28% (inactive). The result for `CCOc1ccc(-c2cc(C)[n+](CCN(CC)CC)c(-c3ccc(OCC)cc3)c2)cc1` reads 95.2% (active).

For the compound `Cc1cccc(NC(=O)N2CC3CC(C2)c2cccc(=O)n2C3)c1` (stereo not given), the inhibition is 13.7% (inactive).

With `CCN(N=Nc1nonc1OC)c1nonc1OC`, the inhibition is -2.32% (inactive). The result for `COc1cccc(-c2nc3ccc(N4CCN(C)CC4)cc3[nH]2)c1` reads 68.9% (active); that for `CSc1nc2ccc(C)cc2c(=O)n1-c1cccnc1`, -1.34% (inactive); that for `CC(C)n1c(=O)c(C=Nc2ccc(Br)cc2)c(O)n(Cc2ccco2)c1=O`, -1.22% (inactive).

Consider `Cc1nc2ccc(N3CCN(C)CC3)cc2nc1C`, for which the inhibition is -72% (inactive). The figure for `CCCCCCCCCCCCn1ccc(=N)cc1` is 104% (active); for `CN(C)c1ccc(/C=C2\CC3C4CC=C5CC(O)CCC5(C)C4CCC3(C)C2=O)cc1` (stereo not given) it is 8.56% (inactive); for `O=C(OCCN1CCOCC1)C1(c2ccccc2)CCCC1` it is 1.68% (inactive). With `CN1CCN(c2cc(N3CCNCC3)ccc2[N+](=O)[O-])CC1`, the inhibition is 9.3% (inactive). The result for `Cc1cccc2c(CCN)c[nH]c12` reads 10.6% (inactive); that for `O=C1/C(=C\c2ccc3c(c2)OCO3)N2CCC1CC2`, 17.4% (inactive); that for `COc1ccc2c(c1O)-c1cccc3c1[C@@H](C2)N(C)CC3`, -3.62% (inactive).

For the compound `c1cc2c(cc1[C@H]1OC[C@H]3[C@@H]1CO[C@@H]3c1ccc3c(c1)OCO3)OCO2`, the inhibition is 72.8% (active). The figure for `CNP1(NC)=Nc2nn(-c3ccccc3)c(N)c2C(c2ccccc2)=N1` is 9.19% (inactive). The result for `Cc1ccc(Cn2c(C)c3cnn(CC(=O)N4CCC5(CC4)OCCO5)c(=O)c3c2C)cc1` reads 12% (inactive).
